Eight compounds from PubChem BioAssay (NCI) can be followed below.

Some test systems named below: SR leukemia; RPMI-8226 leukemia; OVCAR-8 ovarian; OVCAR-5 ovarian; OVCAR-4 ovarian; SK-OV-3 ovarian; IGROV1 ovarian; OVCAR-3 ovarian; HS 578T breast; NCI/ADR-RES ovarian; T-47D breast; BT-549 breast; MDA-MB-435 melanoma; SW-620 colon; MCF7 breast; HCT-116 colon; HCC-2998 colon; KM12 colon.
Common to all, as to experiment: NCI-60 one-dose screen, 48 h (100 = growth as untreated, 0 = no growth, -100 = all killed)
What all share (conditions): 10 µM unless noted

Compounds without any hit were thinned out: in the full panel of roughly 83,000, 20% have a hit.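 Cells were grown in 96-well plates and exposed to the test compound at a single concentration for 48 hours; results are reported as percent growth, with values below 10 considered active.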 Unmarked numbers belong to inactive results. Activity calls are given as the source filed them.

Take `N#Cc1cccc(NC(=O)c2cc(-c3ccc(F)cc3F)ccc2O)c1`: the growth is 27.3% with SR leukemia; -8.42% (active) in the test with RPMI-8226 leukemia; 10.8% in the test with OVCAR-8 ovarian; 14.6% in the test on OVCAR-5 ovarian; 8.85% (active) in the test with OVCAR-4 ovarian; 5.89% (active) in the test with SK-OV-3 ovarian. In addition, the growth with IGROV1 ovarian is 13.2%; in the test with OVCAR-3 ovarian it was 9.74% (active); in the test on HS 578T breast it was 3.15% (active); with NCI/ADR-RES ovarian, 4.64% (active); with T-47D breast it was 7.54% (active); in the test with BT-549 breast, -0.215% (active). Moreover, the growth was 2.73% (active) with MDA-MB-435 melanoma; 13.4% with SW-620 colon; 2.47% (active) in the test on MCF7 breast; 5.45% (active) with HCT-116 colon; 22.7% in the test with HCC-2998 colon; 2.94% (active) with KM12 colon.
For the compound `CS(=O)(=O)c1ccc(-n2cc(/C=N/O)c(-c3ccccc3)n2)cc1`, the growth in the test with SR leukemia is 30.3%; with RPMI-8226 leukemia, 70.9%; in the test on OVCAR-8 ovarian, 84.2%; in the test with OVCAR-5 ovarian, 98.6%; in the test on OVCAR-4 ovarian it was 77.6%; with SK-OV-3 ovarian, 109%. The growth was -26.2% (active) in the test on IGROV1 ovarian; 94.4% in the test with OVCAR-3 ovarian; 95.4% in the test on HS 578T breast; 84.4% in the test on NCI/ADR-RES ovarian; 59.1% in the test on T-47D breast; 60.7% in the test with BT-549 breast. In addition, the growth in the test with MDA-MB-435 melanoma is 85.9%; in the test with SW-620 colon, 104%; with MCF7 breast, 21.5%; in the test on HCT-116 colon it was 92.1%; in the test with HCC-2998 colon, 95.4%; with KM12 colon, 96.9%.
Regarding `N#Cc1cnc2ccc(-c3cnc(N)nc3)cc2c1N1CCc2cc(F)c(Cl)cc21`, the growth with SR leukemia was 8.58% (active); in the test on RPMI-8226 leukemia, -16.9% (active); in the test on OVCAR-8 ovarian, 12%; in the test on OVCAR-5 ovarian, 19.8%; in the test on OVCAR-4 ovarian it was 12.3%; in the test with SK-OV-3 ovarian, 0.148% (active). Besides, the growth in the test with IGROV1 ovarian was -44.6% (active); with OVCAR-3 ovarian, 8.88% (active); in the test on HS 578T breast, -22.5% (active); with NCI/ADR-RES ovarian, 6.22% (active); in the test on T-47D breast it was 9.38% (active); in the test with BT-549 breast it was 3.1% (active). Further, the growth with MDA-MB-435 melanoma was -1.22% (active); in the test on SW-620 colon, 9.24% (active); in the test with MCF7 breast it was 5.81% (active); in the test with HCT-116 colon it was 2.24% (active); in the test on HCC-2998 colon, -3.03% (active); in the test on KM12 colon it was 7.85% (active).
As to `CC1=CC(=O)C2=C(C)CC(OC(=O)CCc3ccccc3)[C@@H]3[C@H](OC(=O)[C@@H]3C)[C@@H]12` (some centres undefined), the growth in the test with SR leukemia was 86.8%; with RPMI-8226 leukemia, 74.7%; in the test with OVCAR-8 ovarian, 96.8%; with OVCAR-5 ovarian it was 95.9%; in the test on OVCAR-4 ovarian, 91.6%; in the test on SK-OV-3 ovarian it was 91.6%. The growth with IGROV1 ovarian is 82.7%; with OVCAR-3 ovarian, 98.6%; with HS 578T breast, 104%; in the test on NCI/ADR-RES ovarian, 98.2%; in the test on T-47D breast, 96.5%; with BT-549 breast, 98.9%. Moreover, the growth in the test on MDA-MB-435 melanoma is 93.3%; in the test on SW-620 colon it was 96.7%; with MCF7 breast it was 83.9%; with HCT-116 colon, 69.2%; with HCC-2998 colon, 102%; in the test on KM12 colon, 91.2%.
On to `CC(=O)C1=C(C)NC(NNC(N)=S)=NC1c1ccccc1` (centres undefined), for which the growth with SR leukemia was 112%; in the test with RPMI-8226 leukemia, 108%; in the test on OVCAR-8 ovarian, 107%; with OVCAR-5 ovarian, 90%; in the test with OVCAR-4 ovarian, 78%; in the test with SK-OV-3 ovarian it was 104%. Also, the growth is 77.9% in the test on IGROV1 ovarian; 111% in the test on OVCAR-3 ovarian; 103% in the test with HS 578T breast; 108% in the test on NCI/ADR-RES ovarian; 103% in the test with T-47D breast; 92.2% in the test with BT-549 breast. Besides, the growth in the test with MDA-MB-435 melanoma is 99.2%; in the test with SW-620 colon it was 96.8%; in the test on MCF7 breast, 101%; in the test on HCT-116 colon, 94.9%; in the test on HCC-2998 colon it was 103%; in the test on KM12 colon, 102%.
In the case of `CC(C)c1ccc(NCc2cn(-c3ccc(C(=O)O)cc3)nc2-c2cc(C(F)(F)F)cc(C(F)(F)F)c2)cc1`, the growth in the test with SR leukemia was 101%; in the test on RPMI-8226 leukemia it was 65.7%; in the test with OVCAR-8 ovarian, 85%; in the test with OVCAR-5 ovarian it was 103%; in the test on OVCAR-4 ovarian, 96.2%; in the test on SK-OV-3 ovarian, 90.5%. Besides, the growth was 92.7% in the test with IGROV1 ovarian; 80.9% with OVCAR-3 ovarian; 68% in the test on HS 578T breast; 82.8% in the test on NCI/ADR-RES ovarian; 71% in the test on T-47D breast; 102% with BT-549 breast. Besides, the growth in the test on MDA-MB-435 melanoma is 91%; with SW-620 colon, 86.8%; in the test with MCF7 breast, 75.3%; in the test on HCT-116 colon, 84%; with HCC-2998 colon it was 97%; in the test on KM12 colon it was 82.5%.
As for `Cc1ccc(NC(=O)c2ccc(CN3CCOCC3)c(C(F)(F)F)c2)cc1Oc1ccc(-c2[nH]nc3ncnc(N)c23)cc1`, the growth in the test on SR leukemia was 55.5%; in the test on RPMI-8226 leukemia, 44.6%; in the test on OVCAR-8 ovarian, 70.9%; in the test on OVCAR-5 ovarian, 72%; with OVCAR-4 ovarian it was 72.7%; in the test with SK-OV-3 ovarian it was 71.6%. Also, the growth was 74.2% with IGROV1 ovarian; 93.2% in the test with OVCAR-3 ovarian; 62.8% with HS 578T breast; 87.9% with NCI/ADR-RES ovarian; 11% in the test on T-47D breast; 66.8% with BT-549 breast. Also, the growth in the test with MDA-MB-435 melanoma was 47.7%; in the test with SW-620 colon it was 110%; with MCF7 breast, 55.8%; in the test with HCT-116 colon, 55.4%; with HCC-2998 colon it was 75.2%; in the test on KM12 colon, 25.4%.
`COc1ccc(C(=O)c2c(N)c(C#N)cn2-c2ccccc2OC)cc1`: the growth in the test with SR leukemia is 16.1%; in the test on RPMI-8226 leukemia, 35.9%; in the test on OVCAR-8 ovarian, 55.9%; with OVCAR-5 ovarian it was 76.7%; in the test with OVCAR-4 ovarian, 63.3%; with SK-OV-3 ovarian it was 45.6%. Besides, the growth in the test with IGROV1 ovarian is 33.1%; in the test on OVCAR-3 ovarian, 14.6%; in the test with HS 578T breast, 13%; with NCI/ADR-RES ovarian, 13.5%; with T-47D breast, 32.1%; in the test with BT-549 breast it was 64.5%. The growth was -27.8% (active) in the test with MDA-MB-435 melanoma; 20.3% in the test on SW-620 colon; 13.9% with MCF7 breast; 22.2% with HCT-116 colon; 48% in the test on HCC-2998 colon; 27.5% in the test on KM12 colon.
